Results: PubChem BioAssay
Results filed as inconclusive are left out. Active and inactive are the calls of the source.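 How the source made its calls, unless noted: active means inhibition above 50%, about 3 SD of the validation set; inactive means the rest.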

Columns and labels:
[1] = yeast TOR pathway RPL19A-GFP modulators, primary screen, cell-based, S. cerevisiae, multiplex flow cytometry (AID 1862; in the data active means percent of DMSO control GFP below about 86%;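 further: lower values mimic rapamycin by blocking the RPL19A rise seen in DMSO cells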); conditions: S. cerevisiae RPL19A-GFP strain, flow cytometry fluorescence, 3 h; at 10 µM; stronger effect = lower value
[2] = modulators of MEP2-GFP levels in yeast, primary screen, S. cerevisiae, multiplex flow cytometry (AID 1867;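 active means GFP response, as percent of the DMSO control, above the screen-wide mean plus 3 SD, about 139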;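 further: median GFP channel fluorescence of barcode-gated MEP2-GFP cells measured by flow cytometry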); conditions: S. cerevisiae MEP2-GFP strain, 3 h, at 10 µM, stronger effect = higher value, 100% means same as DMSO wells
[3] = modulators of CIT2-GFP expression in yeast, primary screen, S. cerevisiae, GFP fusion, multiplex flow cytometry (AID 1870;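 active means percent response above a set limit, the screen-wide mean plus 3 SD, cut at about 130% in these data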;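 further: barcoded CIT2-GFP strain pooled with four other GFP strains with rapamycin as positive control; median GFP fluorescence per well over plate mean of DMSO wells so 100% = DMSO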); conditions: 3 h, at 10 µM, stronger effect = higher value
[4] = modulators of LAP4-GFP expression in yeast, primary screen, S. cerevisiae, multiplex flow cytometry (AID 1873;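 active means GFP signal, as percent of the solvent control, above the screen mean plus 3 SD, about 149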); conditions: 3 h, at 10 µM, stronger effect = higher value
[5] = modulators of AGP1-GFP expression in yeast TOR pathway, primary screen, cell-based, multiplex flow cytometry, S. cerevisiae (AID 1887;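 active means GFP signal above the screen-wide mean plus 3 SD, that is over about 124.5% of the solvent control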;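 further: AGP1-GFP fusion strain of S. cerevisiae within a five-strain barcoded multiplex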); conditions: 3 h, at 10 µM, stronger effect = higher value
[6] = inhibitors of CD8+ T cell-vesicle binding, pilot screen, LFA-1/ICAM-1 modulator project, MLPCN validation set, flow cytometry (AID 2523;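 active means response below a set limit, under 55% cells CD8-positive and vesicle-bound, and CD8 cells' 90th-percentile brightness under 279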;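 on vesicle binding response: mean PE anti-B7-1 fluorescence of CD8+ cells relative to row control; 100% = QL9-loaded vesicles with DMSO vehicle in the same plate row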); conditions: 2C mouse CD8+ T cells, at 7 µM, stronger effect = lower value; double positive events: measured here: CD8+/vesicle+ event percentage
[7] = biological target: Integrin beta-1 (Homo sapiens) + Integrin alpha-4 (Homo sapiens) (UniProt P13612+P05556); experiment: inhibition of HUTS-21 binding to VLA-4, pilot screen, VLA-4 allosteric modulator project, U937 cells, HUTS-21 mAb, flow cytometry, validation set (AID 2674); conditions: HUTS-21 LIBS mAb binding, at 6.7 µM, stronger effect = higher value, binding induced by LDV ligand;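 further: antibody binding induced by the VLA-4 ligand LDV present at three times its Kd; 0% = LDV ligand with antibody and no compound and 100% = antibody without LDV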
Integrin beta-1 (Homo sapiens) + Integrin alpha-4 (Homo sapiens), sequence (P05556 whole entry, looked up): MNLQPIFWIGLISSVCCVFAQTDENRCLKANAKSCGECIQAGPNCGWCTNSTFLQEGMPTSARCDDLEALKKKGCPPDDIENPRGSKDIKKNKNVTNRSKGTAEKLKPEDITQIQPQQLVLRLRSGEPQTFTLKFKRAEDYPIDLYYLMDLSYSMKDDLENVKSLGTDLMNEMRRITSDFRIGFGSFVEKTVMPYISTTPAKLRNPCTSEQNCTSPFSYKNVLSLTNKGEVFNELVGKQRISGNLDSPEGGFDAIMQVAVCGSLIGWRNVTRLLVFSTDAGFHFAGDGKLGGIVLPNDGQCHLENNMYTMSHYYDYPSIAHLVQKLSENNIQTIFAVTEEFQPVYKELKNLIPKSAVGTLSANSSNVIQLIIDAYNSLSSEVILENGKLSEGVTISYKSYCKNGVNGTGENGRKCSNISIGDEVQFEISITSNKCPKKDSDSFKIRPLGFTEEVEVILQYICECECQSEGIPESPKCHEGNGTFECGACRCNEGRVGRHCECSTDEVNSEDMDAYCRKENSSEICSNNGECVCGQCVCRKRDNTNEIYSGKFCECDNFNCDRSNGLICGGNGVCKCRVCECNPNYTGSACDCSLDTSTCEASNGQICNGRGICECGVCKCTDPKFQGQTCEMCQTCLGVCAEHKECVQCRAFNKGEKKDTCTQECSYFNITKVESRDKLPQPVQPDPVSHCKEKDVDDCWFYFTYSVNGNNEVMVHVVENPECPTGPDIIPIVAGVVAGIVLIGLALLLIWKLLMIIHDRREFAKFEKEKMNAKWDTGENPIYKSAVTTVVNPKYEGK
Integrin beta-1 (Homo sapiens) + Integrin alpha-4 (Homo sapiens), sequence (P13612 whole entry, looked up): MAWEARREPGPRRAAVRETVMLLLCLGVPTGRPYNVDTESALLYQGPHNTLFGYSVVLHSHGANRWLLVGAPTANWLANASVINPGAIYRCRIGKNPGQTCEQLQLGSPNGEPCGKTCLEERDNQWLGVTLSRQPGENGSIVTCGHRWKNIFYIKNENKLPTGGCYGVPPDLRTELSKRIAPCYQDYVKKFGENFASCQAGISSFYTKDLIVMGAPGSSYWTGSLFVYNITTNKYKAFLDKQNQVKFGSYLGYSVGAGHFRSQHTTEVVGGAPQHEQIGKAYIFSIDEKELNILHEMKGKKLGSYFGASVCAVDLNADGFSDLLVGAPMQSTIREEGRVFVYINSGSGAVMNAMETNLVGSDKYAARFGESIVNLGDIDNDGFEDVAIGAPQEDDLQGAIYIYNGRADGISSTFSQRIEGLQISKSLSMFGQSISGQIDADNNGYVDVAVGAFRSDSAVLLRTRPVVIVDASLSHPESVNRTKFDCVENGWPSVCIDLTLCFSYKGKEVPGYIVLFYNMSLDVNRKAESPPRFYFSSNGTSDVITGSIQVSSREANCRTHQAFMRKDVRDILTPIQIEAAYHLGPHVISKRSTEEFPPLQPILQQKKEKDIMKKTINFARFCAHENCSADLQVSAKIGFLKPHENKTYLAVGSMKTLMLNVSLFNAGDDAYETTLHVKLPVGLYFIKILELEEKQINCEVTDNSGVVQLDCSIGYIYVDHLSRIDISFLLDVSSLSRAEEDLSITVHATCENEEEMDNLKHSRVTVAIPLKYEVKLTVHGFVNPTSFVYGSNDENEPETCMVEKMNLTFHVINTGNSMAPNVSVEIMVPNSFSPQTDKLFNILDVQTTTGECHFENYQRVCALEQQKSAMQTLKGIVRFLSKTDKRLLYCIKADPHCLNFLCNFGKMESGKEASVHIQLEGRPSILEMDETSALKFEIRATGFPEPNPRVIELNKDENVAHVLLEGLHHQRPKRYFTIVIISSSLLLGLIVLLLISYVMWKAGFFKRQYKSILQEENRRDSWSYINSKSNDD

[8] = superoxide lowering in aged yeast cells, pilot screen, validation compound set (AID 2706;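 active means superoxide response below 65% of plate, a cut near 3 SD across the whole screen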;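 further: yeast exposed to compound for one week at 30 degrees C before staining; 100% = mean of all compound wells on the same plate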); conditions: S. cerevisiae aging, superoxide DHE fluorescence; at 10 µM; stronger effect = lower value
[9] = biological target: Beta-adrenergic receptor kinase 1 (Homo sapiens) (UniProt P25098); experiment: GRK2 binders displacing RNA aptamer, biochemical, validation, human GRK2, bead flow cytometry (AID 488806;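 active means aptamer binding inhibition above 30%, about 3 SD of noise from non-fluorescent compounds; inactive means inhibition at or below 30%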); conditions: bead-bound GRK2, FAM-aptamer displacement, at 10 µM, stronger effect = higher value
Beta-adrenergic receptor kinase 1 (Homo sapiens), sequence (P25098 whole entry, looked up): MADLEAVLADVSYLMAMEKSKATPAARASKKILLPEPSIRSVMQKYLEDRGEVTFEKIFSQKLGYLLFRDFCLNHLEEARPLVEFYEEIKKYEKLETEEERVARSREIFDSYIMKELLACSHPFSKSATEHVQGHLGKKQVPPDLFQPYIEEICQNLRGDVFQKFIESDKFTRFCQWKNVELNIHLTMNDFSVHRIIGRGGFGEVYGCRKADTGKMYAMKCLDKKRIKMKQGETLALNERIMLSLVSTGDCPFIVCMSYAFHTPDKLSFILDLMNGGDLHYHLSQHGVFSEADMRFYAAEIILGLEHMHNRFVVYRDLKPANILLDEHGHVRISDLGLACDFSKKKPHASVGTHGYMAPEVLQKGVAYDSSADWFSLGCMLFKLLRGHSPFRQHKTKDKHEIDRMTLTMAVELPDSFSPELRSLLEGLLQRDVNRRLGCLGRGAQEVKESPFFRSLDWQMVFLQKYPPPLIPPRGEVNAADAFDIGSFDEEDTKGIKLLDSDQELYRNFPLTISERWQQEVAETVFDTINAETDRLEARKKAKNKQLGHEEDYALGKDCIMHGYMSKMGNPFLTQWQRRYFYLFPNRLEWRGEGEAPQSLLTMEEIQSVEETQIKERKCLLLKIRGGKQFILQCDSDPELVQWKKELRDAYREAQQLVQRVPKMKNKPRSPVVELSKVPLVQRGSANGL

[10] = biological target: Beta-2 adrenergic receptor (Homo sapiens) (UniProt P07550); experiment: beta2AR agonists driving receptor internalization, pilot screen, cell-based, FAP fluorogen, flow cytometry, validation set (AID 504459;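 active means percent response above 42, roughly 3 SD of non-fluorescent test compounds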;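 further: agonist-driven loss of surface beta2AR via internalization measured by FAP dye flow cytometry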); conditions: Am2.2-beta2AR cells, FAP surface receptor flow cytometry; at 10 µM; stronger effect = higher value
Beta-2 adrenergic receptor (Homo sapiens), sequence (P07550 whole entry, looked up): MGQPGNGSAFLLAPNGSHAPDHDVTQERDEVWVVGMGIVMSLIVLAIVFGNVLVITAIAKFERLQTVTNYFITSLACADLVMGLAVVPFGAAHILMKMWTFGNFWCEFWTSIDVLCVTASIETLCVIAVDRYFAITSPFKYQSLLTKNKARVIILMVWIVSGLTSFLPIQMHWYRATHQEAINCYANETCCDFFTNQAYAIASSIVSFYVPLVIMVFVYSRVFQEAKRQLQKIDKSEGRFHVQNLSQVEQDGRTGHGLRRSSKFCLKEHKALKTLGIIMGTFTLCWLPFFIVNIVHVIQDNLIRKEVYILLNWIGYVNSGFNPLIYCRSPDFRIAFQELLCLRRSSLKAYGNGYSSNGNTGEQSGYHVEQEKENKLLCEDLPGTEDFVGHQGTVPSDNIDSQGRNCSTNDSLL

[11] = biological target: AP-2 complex subunit beta (Homo sapiens) (UniProt P63010); experiment: inhibitors of arrestin peptide binding to AP2, pilot screen, biochemical, validation set, GST-AP2 beads, flow cytometry (AID 504541;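 active means inhibition above 54%, about 3 SD of non-fluorescent compounds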;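 further: AP2 carries R879A mutation and is captured from E. coli lysate; bead-bound FITC arrestin peptide fluorescence measuring arrestin peptide binding to AP2; 0% = DMSO wells and 100% = excess unlabeled arrestin peptide control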); conditions: FITC arrestin peptide, at 10 µM, stronger effect = higher value, AP2 beta2 appendage fragment, R879A mutant
AP-2 complex subunit beta (Homo sapiens), sequence (P63010 whole entry, looked up, the tested form may be a part, one chain of several): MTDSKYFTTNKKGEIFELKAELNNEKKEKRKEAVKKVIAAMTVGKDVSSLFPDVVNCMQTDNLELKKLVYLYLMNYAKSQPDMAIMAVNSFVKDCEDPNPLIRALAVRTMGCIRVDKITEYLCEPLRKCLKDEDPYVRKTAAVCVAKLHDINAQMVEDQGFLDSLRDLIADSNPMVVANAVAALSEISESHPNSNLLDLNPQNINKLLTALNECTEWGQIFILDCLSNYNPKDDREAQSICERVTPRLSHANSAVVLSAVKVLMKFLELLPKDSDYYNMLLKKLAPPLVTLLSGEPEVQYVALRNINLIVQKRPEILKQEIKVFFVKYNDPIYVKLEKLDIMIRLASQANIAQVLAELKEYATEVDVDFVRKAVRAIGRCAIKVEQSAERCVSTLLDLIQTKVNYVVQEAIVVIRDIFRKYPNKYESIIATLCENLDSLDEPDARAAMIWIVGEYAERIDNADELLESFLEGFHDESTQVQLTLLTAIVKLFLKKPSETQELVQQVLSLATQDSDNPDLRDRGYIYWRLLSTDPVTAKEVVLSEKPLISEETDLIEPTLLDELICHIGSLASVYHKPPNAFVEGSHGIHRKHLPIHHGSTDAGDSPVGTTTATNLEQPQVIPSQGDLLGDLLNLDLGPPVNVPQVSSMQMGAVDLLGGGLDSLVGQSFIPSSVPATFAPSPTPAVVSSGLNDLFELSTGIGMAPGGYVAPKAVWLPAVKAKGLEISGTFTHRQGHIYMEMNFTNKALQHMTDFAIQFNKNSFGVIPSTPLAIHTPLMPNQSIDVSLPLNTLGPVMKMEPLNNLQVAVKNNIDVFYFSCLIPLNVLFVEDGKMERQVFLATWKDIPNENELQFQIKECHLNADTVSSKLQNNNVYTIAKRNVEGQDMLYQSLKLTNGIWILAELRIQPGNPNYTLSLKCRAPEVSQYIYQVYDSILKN

[12] = yeast V-ATPase proton transport modulators, S. cerevisiae, pHLuorin, HTS validation (AID 504600; in the data active means response above about 15%;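 further: plate controls were DMSO for no effect and reference compound for full effect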); conditions: S. cerevisiae pHLuorin cytosolic pH, at 10 µM, stronger effect = higher value
[13] = test system: anti-desmoglein-3 scFv antibody binding to human DSG3; experiment: inhibitors of anti-DSG3 scFv binding to DSG3, pilot screen, biochemical, validation compound set, bead-based, flow cytometry (AID 588368;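 active means binding below the plate cutoff, the plate median minus 3 SD, with a reading above zero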;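 further: signal is the median channel fluorescence of bead-bound GFP antibody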); conditions: Protein G beads, DSG3-Fc, scFv-GFP binding, at 10 µM, stronger effect = lower value
[14] = inhibitors of fungal efflux pumps CDR1, CDR2, MDR1, pilot screen, validation compound set, multiplex, phenotypic (AID 588506;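 active means efflux inhibition above 0.42, the validation set average plus 4 SD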;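 further: Nile Red retained in cells so higher fluorescence means more efflux inhibition; 0 = negative control wells and 1 = enniatin B 25 µM full block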); conditions: S. cerevisiae pump-expressing triplex, Nile Red efflux flow cytometry; at 10 µM; stronger effect = higher value; the pumps come from Candida albicans
[15] = biological target: ATP-binding cassette sub-family B member 6 (Homo sapiens) (UniProt Q9NP58); experiment: ABCB6 transporter inhibitors, pilot screen, K562-ABCB6 cells, flow cytometry, validation set (AID 588550;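 active means inhibition above the screen-wide mean plus 3 SD, about 51%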;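 further: 0% = DMSO wells and 100% = benzethonium chloride 70 µM positive control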); conditions: K562-ABCB6 porphyrin accumulation, 1 h, at 10 µM, stronger effect = higher value
ATP-binding cassette sub-family B member 6 (Homo sapiens), sequence (Q9NP58 whole entry, looked up): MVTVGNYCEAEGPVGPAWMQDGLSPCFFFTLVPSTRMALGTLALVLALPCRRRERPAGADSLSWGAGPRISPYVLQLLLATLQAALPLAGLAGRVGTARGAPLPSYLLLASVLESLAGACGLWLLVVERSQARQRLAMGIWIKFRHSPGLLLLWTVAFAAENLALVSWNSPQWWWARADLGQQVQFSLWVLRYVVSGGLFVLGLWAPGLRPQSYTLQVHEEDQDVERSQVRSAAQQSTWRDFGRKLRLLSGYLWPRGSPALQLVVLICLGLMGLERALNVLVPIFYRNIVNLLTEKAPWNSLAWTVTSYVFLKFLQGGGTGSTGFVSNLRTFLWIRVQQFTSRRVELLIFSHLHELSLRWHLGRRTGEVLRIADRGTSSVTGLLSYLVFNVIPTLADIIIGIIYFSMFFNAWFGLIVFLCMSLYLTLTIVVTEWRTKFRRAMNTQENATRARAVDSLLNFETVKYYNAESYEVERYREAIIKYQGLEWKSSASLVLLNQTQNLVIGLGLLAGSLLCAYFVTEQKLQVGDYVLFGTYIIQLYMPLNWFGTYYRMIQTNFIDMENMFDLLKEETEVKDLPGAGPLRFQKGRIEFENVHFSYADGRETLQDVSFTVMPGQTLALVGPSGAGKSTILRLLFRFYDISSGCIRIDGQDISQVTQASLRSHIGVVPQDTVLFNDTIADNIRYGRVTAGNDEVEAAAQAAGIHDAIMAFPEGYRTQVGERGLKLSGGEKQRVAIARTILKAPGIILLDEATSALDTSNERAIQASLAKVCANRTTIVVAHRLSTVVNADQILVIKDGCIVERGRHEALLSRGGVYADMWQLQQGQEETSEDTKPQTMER

[16] = promoters of myeloid differentiation in arrested cells, primary screen, cell-based, GFP/MAC1 double positive, flow cytometry, validation set (AID 588685;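 active means differentiation response of at least 50%, scaled between solvent and reference control, from cells with both markers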;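 further: compound exposure lasts four days before antibody staining and flow analysis; 0% = DMSO wells and 100% = 5 µM fulvestrant positive control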); conditions: ER-HoxA9 marrow cells, stronger effect = higher value, normalized: vehicle 0, fulvestrant 100

SMILES | percent of DMSO control GFP [1] | GFP response vs DMSO [2] | percent response of DMSO control [3] | GFP response vs DMSO [4] | GFP response, % of DMSO [5] | double positive events [6] [%] | vesicle binding response [6] | inhibition [7] | superoxide response (% of plate) [8] | aptamer binding inhibition [9] | response [10] | inhibition [11] | response [12] | binding (% of control) [13] | efflux inhibition (fraction of control) [14] | inhibition [15] | differentiation response [16]
COc1ccc(/C=C/C(=O)NC(=S)NN2CCCCC2c2cccnc2)cc1 (centres undefined) | 106% (inactive) | 99.7% (inactive) | 102% (inactive) | 107% (inactive) | 109% (inactive) | 66.3 | 199% (inactive) | -2.43% (inactive) | 95.5% (inactive) | -3% (inactive) | -5.93% (inactive) | 12.7% (inactive) | 0.36% (inactive) | 104% (inactive) | 0.33 (inactive) | 2% (inactive) | -4.57% (inactive)
COc1ccc2c(C=O)cn(C)c2c1 | 89.8% (inactive) | 137% (inactive) | 103% (inactive) | 82% (inactive) | 85% (inactive) | 66.8 | 151% (inactive) | 6.46% (inactive) | 87.5% (inactive) | 7% (inactive) | -0.49% (inactive) | 9.51% (inactive) | -4.19% (inactive) | 105% (inactive) | 0.27 (inactive) | 11% (inactive) | 4.91% (inactive)
CC1(C)C(=O)OC(/C=C\c2ccccc2)C(C)(C)C1=O (centres undefined) | 98.4% (inactive) | 101% (inactive) | 95.7% (inactive) | 112% (inactive) | 107% (inactive) | 64.8 | 160% (inactive) | 1.44% (inactive) | 80.2% (inactive) | 6% (inactive) | -19.9% (inactive) | 6.83% (inactive) | -6.88% (inactive) | 97.3% (inactive) | -0.09 (inactive) | 3% (inactive) | 4.86% (inactive)
COc1ccc(Cc2noc(CN(C)CC3(N4CCOCC4)CCCCC3)n2)cc1OC | 94.3% (inactive) | 99.7% (inactive) | 106% (inactive) | 95.9% (inactive) | 98.3% (inactive) | 60.5 | 80.5% (inactive) | 2.93% (inactive) | 108% (inactive) | 2% (inactive) | 8.59% (inactive) | -7.18% (inactive) | 2.83% (inactive) | 102% (inactive) | 0.22 (inactive) | 36% (inactive) | -10.4% (inactive)
Cn1c(=O)[nH]c(=O)c2c1nc(NCc1ccco1)n2CCCc1ccccc1 | 101% (inactive) | 101% (inactive) | 100% (inactive) | 90.1% (inactive) | 105% (inactive) | 62.6 | 36.6% (inactive) | -2.53% (inactive) | 103% (inactive) | 5% (inactive) | -5.62% (inactive) | 9.94% (inactive) | 0.19% (inactive) | 97.2% (inactive) | -0.07 (inactive) | -1% (inactive) | -3.67% (inactive)
COc1ccccc1/C=C/CN1CCN(Cc2ccc(F)cc2)C(CCO)C1 (centres undefined) | 101% (inactive) | 98.8% (inactive) | 98.2% (inactive) | 91.6% (inactive) | 98.5% (inactive) | 63.2 | 171% (inactive) | -3.18% (inactive) | 92.6% (inactive) | 1% (inactive) | 9.17% (inactive) | -20.3% (inactive) | 0.79% (inactive) | 107% (inactive) | -0.38 (inactive) | 8% (inactive) | -3.4% (inactive)
COc1cc(SC)ccc1C(=O)NC(C)C | 102% (inactive) | 101% (inactive) | 99.6% (inactive) | 101% (inactive) | 94.9% (inactive) | 58.7 | 171% (inactive) | -9.98% (inactive) | 97.8% (inactive) | -1% (inactive) | -0.58% (inactive) | -4.67% (inactive) | 1.52% (inactive) | 101% (inactive) | -0.13 (inactive) | 6% (inactive) | -21.6% (inactive)
